From PubChem BioAssay (NCI) come the findings set out here.

Test systems include SR leukemia; RPMI-8226 leukemia; OVCAR-8 ovarian; OVCAR-5 ovarian; OVCAR-4 ovarian; SK-OV-3 ovarian; IGROV1 ovarian; OVCAR-3 ovarian; HS 578T breast; NCI/ADR-RES ovarian.
Holding throughout (test): NCI-60 one-dose screen, 48 h (100 = growth as untreated, 0 = no growth, -100 = all killed)
Common to all, as to settings: 10 µM unless noted

Molecules are shown by their SMILES. The panel holds about 83,000 compounds, 20% with a hit somewhere; the sample as a whole holds those more often.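 Activity criterion: percent growth below 10, measured after cells in 96-well plates were exposed to a single compound concentration for 48 hours.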 Values without a mark were called inactive. Activity calls are given as the source filed them.

For `COc1ccc(S(=O)(=O)NCCCNc2nccc(-c3c(-c4cccc([N+](=O)[O-])c4)nc4sccn34)n2)cc1`, the growth was 53.5% in the experiment with SR leukemia; 11.5% in the experiment with RPMI-8226 leukemia; 29.8% in the experiment with OVCAR-8 ovarian; 98.7% in the experiment on OVCAR-5 ovarian; 29.2% in the experiment with OVCAR-4 ovarian; 89.6% in the experiment on SK-OV-3 ovarian. Also, the growth in the experiment on IGROV1 ovarian is 40.1%; in the experiment on OVCAR-3 ovarian, 41.2%; in the experiment on HS 578T breast, 65.9%; with NCI/ADR-RES ovarian, 22.9%.
For `Clc1ccccc1-c1nc2ccccc2[nH]1`, the growth with SR leukemia is 116%; in the experiment with RPMI-8226 leukemia it was 74%; in the experiment with OVCAR-8 ovarian, 106%; with OVCAR-5 ovarian it was 54.4%; with OVCAR-4 ovarian, 96.9%; with SK-OV-3 ovarian, 103%. The growth in the experiment with IGROV1 ovarian is 108%; with OVCAR-3 ovarian, 102%; in the experiment on HS 578T breast it was 113%; in the experiment on NCI/ADR-RES ovarian it was -4.71% (active).
As to `C=C(C)[C@@H]1CC[C@]2(C(=O)N3CCNCC3)CC[C@]3(C)[C@H](CC[C@@H]4[C@@]5(C)C/C(=C/c6ccncc6)C(=O)C(C)(C)[C@@H]5CC[C@]43C)[C@@H]12`, the growth was 106% with SR leukemia; 98.2% in the experiment on RPMI-8226 leukemia; 98.2% with OVCAR-8 ovarian; 105% with OVCAR-5 ovarian; 98.9% with OVCAR-4 ovarian; 107% in the experiment with SK-OV-3 ovarian. In addition, the growth with IGROV1 ovarian is 103%; in the experiment on OVCAR-3 ovarian, 116%; with HS 578T breast, 98.4%; in the experiment on NCI/ADR-RES ovarian, 109%.
Take `O=C1/C(=C/c2ccc(Cl)cc2)CN(C(=O)CCN2CCC(=NO)CC2)C/C1=C\c1ccc(Cl)cc1`: the growth in the experiment with SR leukemia was -5.09% (active); with RPMI-8226 leukemia, -34.1% (active); in the experiment with OVCAR-8 ovarian, -89.8% (active); in the experiment with OVCAR-5 ovarian, -63.6% (active); with OVCAR-4 ovarian, -78.6% (active); in the experiment on SK-OV-3 ovarian it was -38.2% (active). For the same molecule, the growth in the experiment on IGROV1 ovarian is -67.2% (active); with OVCAR-3 ovarian, -97.5% (active); in the experiment on HS 578T breast, -20.3% (active); in the experiment on NCI/ADR-RES ovarian, 1.6% (active).
For the molecule `COc1ccc(Cn2cc3c(c2-c2cc(OC)c(OC)c(OC)c2)CCc2cnoc2-3)cc1`, the growth is 13.1% in the experiment on SR leukemia; 23.4% in the experiment with RPMI-8226 leukemia; 34.6% in the experiment with OVCAR-8 ovarian; 47.7% in the experiment on OVCAR-5 ovarian; 22.6% with OVCAR-4 ovarian; -0.435% (active) in the experiment on SK-OV-3 ovarian. For the same molecule, the growth with IGROV1 ovarian is 7.18% (active); with OVCAR-3 ovarian, -5.4% (active); in the experiment on HS 578T breast it was 15.9%; with NCI/ADR-RES ovarian, 20.1%.
For `O=C1NN(C(=O)c2ccc(Cl)cc2)C(c2ccccc2)=N/C1=C\c1cn(-c2ccccc2)nc1-c1ccccc1`, the growth with SR leukemia was 90%; in the experiment on RPMI-8226 leukemia it was 117%; in the experiment with OVCAR-8 ovarian it was 94.1%; in the experiment with OVCAR-5 ovarian it was 93.4%; in the experiment on OVCAR-4 ovarian, 96.8%; in the experiment on SK-OV-3 ovarian, 102%. Further, the growth is 95.1% with IGROV1 ovarian, 112% in the experiment with OVCAR-3 ovarian, 94.8% with HS 578T breast and 92.9% in the experiment with NCI/ADR-RES ovarian.
In the case of `COc1ccc(C2NN=C3c4ccccc4CCC32)cc1` (stereo not given), the growth with SR leukemia was 3.17% (active); with RPMI-8226 leukemia it was 21.7%; in the experiment with OVCAR-8 ovarian, 80.4%; with OVCAR-5 ovarian, 90.5%; with OVCAR-4 ovarian, 71.4%; in the experiment on SK-OV-3 ovarian it was 77%. In addition, the growth is 16.8% in the experiment with IGROV1 ovarian, 37.6% in the experiment with OVCAR-3 ovarian, 62.3% in the experiment on HS 578T breast and 29.9% in the experiment with NCI/ADR-RES ovarian.
For the molecule `O=C1/C(=C/c2ccccc2)Oc2ccc(O)c(I)c21`, the growth in the experiment with SR leukemia is 98.2%; with RPMI-8226 leukemia, 95.4%; with OVCAR-8 ovarian, 96.7%; with OVCAR-5 ovarian, 108%; in the experiment with OVCAR-4 ovarian it was 95.4%; with SK-OV-3 ovarian, 99.6%. Moreover, the growth in the experiment with IGROV1 ovarian is 68.3%; in the experiment with OVCAR-3 ovarian, 101%; with HS 578T breast, 80.8%; in the experiment with NCI/ADR-RES ovarian, 99.3%.
As to `CC(C)CSc1nc(NN)c(C#N)c(-c2ccc(F)cc2)n1`, the growth in the experiment with SR leukemia is 74.8%; in the experiment on RPMI-8226 leukemia it was 61.2%; with OVCAR-8 ovarian it was 72%; in the experiment with OVCAR-5 ovarian, 89.4%; in the experiment on OVCAR-4 ovarian, 57.8%; in the experiment with SK-OV-3 ovarian, 60.9%. In addition, the growth is 72.5% in the experiment on IGROV1 ovarian, 59.1% in the experiment with OVCAR-3 ovarian, 78.3% in the experiment with HS 578T breast and 50.8% in the experiment with NCI/ADR-RES ovarian.
As for `O=[N+]([O-])c1ccc(Sc2ncccn2)c([N+](=O)[O-])c1`, the growth with SR leukemia is -20.3% (active); in the experiment on RPMI-8226 leukemia, -29.3% (active); with OVCAR-8 ovarian, 65.8%; in the experiment with OVCAR-5 ovarian, 81.1%; in the experiment with OVCAR-4 ovarian, 51.8%; in the experiment on SK-OV-3 ovarian, 95.2%. Moreover, the growth in the experiment with IGROV1 ovarian is -9.02% (active); in the experiment with OVCAR-3 ovarian, 7.76% (active); in the experiment with HS 578T breast it was 88.6%; with NCI/ADR-RES ovarian, 53.8%.
With `CC(C)(C)n1cc(-c2ccnc(NCCCNS(=O)(=O)c3ccccc3)c2)c(-c2cccc(O)c2)n1`, the growth in the experiment with SR leukemia was 20.9%; with RPMI-8226 leukemia, 10.5%; with OVCAR-8 ovarian it was 52.4%; with OVCAR-5 ovarian, 67.7%; in the experiment with OVCAR-4 ovarian, 55.9%; in the experiment on SK-OV-3 ovarian, 88.6%. Also, the growth with IGROV1 ovarian is 51.1%; with OVCAR-3 ovarian, 54.1%; with HS 578T breast it was 51%; with NCI/ADR-RES ovarian, 56.9%.
For the molecule `COC(=O)[C@]12CC[C@@H](C)[C@H](C)[C@@H]1C1=CC[C@@H]3[C@@]4(C)C(C=O)=C[C@@](C)(COC(=O)c5ccco5)[C@@H]4[C@H](O)C[C@@]3(C)[C@]1(C)CC2`, the growth in the experiment on SR leukemia is 0.404% (active); with RPMI-8226 leukemia, -26.8% (active); in the experiment with OVCAR-8 ovarian it was -3.22% (active); in the experiment on OVCAR-5 ovarian, -20.9% (active); in the experiment with OVCAR-4 ovarian, -0.264% (active); in the experiment on SK-OV-3 ovarian, 18.7%. For the same molecule, the growth with IGROV1 ovarian was 5.24% (active); in the experiment on OVCAR-3 ovarian, -75.5% (active); in the experiment on HS 578T breast, -9.48% (active); in the experiment on NCI/ADR-RES ovarian it was 0.299% (active).
Turning to `NC1=NN(O)C2=CC([N+](=O)[O-])C=CC2=N1` (stereo not given), the growth in the experiment with SR leukemia is 94.8%; in the experiment with RPMI-8226 leukemia it was 99.2%; with OVCAR-8 ovarian, 99.4%; in the experiment with OVCAR-5 ovarian, 118%; in the experiment with OVCAR-4 ovarian it was 108%; in the experiment with SK-OV-3 ovarian, 100%. Further, the growth with IGROV1 ovarian is 120%; with OVCAR-3 ovarian it was 99.8%; in the experiment with HS 578T breast it was 98.8%; in the experiment on NCI/ADR-RES ovarian, 93.4%.
